Results filed as inconclusive are left out. Values without a mark were called inactive. Calls of active or inactive are those of the source. The call rests on the fitted dose curve; in most records, active means well fitted curve in the direction sought with a large enough effect; inconclusive means small, poorly fitted or top-dose-only effect, or another doubt; inactive means no such curve, though single readings can be large or run the other way.

The test can be described thus: Dual reporter qHTS for antagonist of Pregnane X Receptor (hPXR) against the NCATS DSHEA and TCM libraries: Fluorescence Readout (AID 1920061). Further: 0% is about no effect. The settings on record: PXR dual reporter cells, antagonist mode; series mostly up to 40 µM. The source says: Assay Development and Screening Technology Laboratory (ADST)
National Center for Advancing Translational Sciences (NCATS), Rockville, MD
National Institute of Health (NIH), Bethesda, Maryland
Dietary Supplements and Natural Products have minor oversight of their safety and efficacy. We assembled a collection of Dietary Supplements and Natural Products (DSNP) as well as Traditional Chinese Medicinal (TCM) Plant extracts, which were screened against an in vitro panel of assays, including a liver cytochrome p450 enzyme panel, CAR/PXR signaling pathways, and P-gp transporter assays, to assess their activity. This pipeline facilitated the interrogation of Natural Product-Drug Interaction (NaPDI) through prominent metabolizing pathways. In addition, we compared the activity profiles of the DSNP/TCM substances with those of an approved drug collection. Many of the approved drugs have well-annotated mechanisms of action (MOA) while the MOAs for most of the DSNP and TCM samples remain unknown. Based on the premise that compounds with similar activity profiles tend to share similar targets or MOA, we clustered the library activity profiles to identify overlap with the NCATS Pharmaceutical Collection to predict the MOAs of the DSNP/TCM substances. Overall, we highlight four significant bioactivity profiles (measured by p-values) as examples of this prediction. To assess broad cytotoxicity, we employed screening against a HepG2 cell line. In addition, transporter-mediated drug interactions are utilized in the characterization of DDIs using a P-glycoprotein (P-gp) assays. To profile potential P-gp activity, a differential cell viability was measured against two cell lines: a parental KB-3-1 human cervical adenocarcinoma cell line and the drug-resistant subline KB-8-5-11 that overexpresses P-gp.
To this end, we profiled both collections for potential CAR and/or PXR activity, employing a previously published 1536-well qHTS assay.
[1] Lee TD, et al. A High-Throughput Screen of a Library of Therapeutics Identifies Cytotoxic Substrates of P-glycoprotein. Mol Pharmacol. Nov 2019;96(5):629-640. doi:10.1124/mol.119.115964
For PXR luciferase reporter gene assays, we used hPXR-LucHepG2cells provided by Dr. Taosheng Chen (Department of Chemical Biology and Therapeutics, St. Jude Children's Research Hospital). Cells were cultured in EMEM supplemented with 10% fetal bovine serum, 100U/mL penicillin and 100ug/mL streptomycin, and 500ug/mL of geneticin.
PROTOCOL TABLE (as described by Inglese J, Shamu CE and Guy RK. 2007)
SEQUENCE No. (e.g., 1, 2, 3, etc.); PARAMETER (e.g., Cells, Incubation, Reagent, etc.); VALUE; DESCRIPTION.
1; Cells; 5 uL; hPXR-LucHepG2; white solid-bottom Greiner plate.
2; Incubation; 5h; 37C, 95% humidity, 5% CO2
3; Compounds and control; 23 nL; Kalypsis pintool (Wako USA).
4; Reagent; 1uL; rifampicin (RIF) in the antagonist mode.
6; Reagent; 1 uL; CellTiter-Fluor detection reagent.
7; Incubation; 1 hr; 37C, 5% CO2.
8; Read; Fluorescence; ViewLux plate reader.
9; Reagent; 4 uL; ONE-Glo Luciferase detection reagent.
10; Incubation; 30 min; room temperature.
11; Read; Luminescence; ViewLux plate reader.
NOTES (numbers refer to Sequence numbers above)
1. Briefly, 5uL of hPXR-LucHepG2 cells in phenol red-free DMEM containing 5% charcoal-stripped FBS, 1 mM sodium pyruvate (Invitrogen), 2 mM L-glutamine (Invitrogen), and 100 U/mL penicillin and 100ug/mL streptomycin were dispensed using a BioRAPTR FRD at 4 x 10^5cells/mL (2000cells/well) in tissue culture-treated 1536-well white assay plates (GreinerBio-One).
2. Plates were incubated for 5h at 37C, 95% humidity, and 5% CO2 to allow for cell attachment.
3. Compounds (final concentration for most substances ranged from 15.6 nM to 45.9uM), positive SPA70 (final concentration range of 2.8 nM to 92uM for the antagonist mode), and cytotoxicity control tetraoctyl ammonium bromide (final concentration of 92uM) were transferred (23 nL) via pintool (Wako Automation).
4-5. […]
Background: Quantitative high-throughput screening tests each substance at several concentrations.
With `CC1=CCC2CC1C2(C)C` (stereo unspecified), the molecule was called inactive. `C=C1CC[C@H](O)CC1=C/C=C1\CCC[C@]2(C)[C@@H]([C@H](C)/C=C/[C@H](C)C(C)C)CC[C@@H]12`: the result was inactive. `CC(C)=CCC/C(C)=C/CC/C(C)=C/CC/C(C)=C/CC1=C(C)C(=O)c2ccccc2C1=O`: the molecule was called inactive. Turning to `CC[C@H](CC[C@@H](C)[C@H]1CC[C@H]2[C@@H]3CC=C4C[C@@H](O)CC[C@]4(C)[C@H]3CC[C@]12C)C(C)C`, the outcome was inactive. `CCCCC/C=C\C/C=C\C/C=C\CCCCC(=O)O`: the activity change, negative = inhibition was 4.34% [at 5 µM]. On to `Cc1ncc(C[n+]2csc(CCO)c2C)c(N)n1`, for which the outcome was inactive. Same read-out and setting: the entry for `Oc1ccc(/C=C/c2cc(O)cc(O)c2)cc1` is “inactive”; for `CCCCCCCCCCCC(=O)OCC(O)CO` (stereo unspecified) it is “inactive”. With `CC/C=C\C/C=C\C/C=C\C/C=C\C/C=C\C/C=C\CCC(=O)O`, the molecule was classed as inactive. Turning to `CC/C=C\C/C=C\C/C=C\CCCCCCCC(=O)O`, the molecule was called inactive. For `Oc1cccc(O)c1O`, the call was inactive. As to `CC/C=C\C/C=C\C/C=C\C/C=C\C/C=C\CCCC(=O)O`, the result was inactive. With `CC(C)=CCC/C(C)=C/C=C/C(C)=C/C=C/C(C)=C/C=C/C=C(C)/C=C/C=C(C)/C=C/C=C(\C)CCC=C(C)C`, the call was inactive. In the case of `COC1=C(OC)C(=O)C(C/C=C(\C)CC/C=C(\C)CC/C=C(\C)CC/C=C(\C)CC/C=C(\C)CC/C=C(\C)CC/C=C(\C)CC/C=C(\C)CC/C=C(\C)CCC=C(C)C)=C(C)C1=O`, the result was inactive. Regarding `O=C(O)/C=C/c1ccccc1`, the result was inactive.

On to `C=C1CC[C@H](O)C/C1=C\C=C1/CCC[C@]2(C)[C@@H]([C@H](C)CCCC(C)C)CC[C@@H]12`, for which the molecule was classed as inactive.
